Measured values reported in PubChem BioAssay AID1159580 (chemical genetic matrix, 2015).
The whole screen tested about 5,500 compounds, of which about 2,000 (36%) were called active. Another 18% or so got no clear call; they are omitted. Cut-off read from the data, not from the text of the source: active = normalized growth mostly below about 0.91 (no sharp cut-off); inconclusive = no clear call, values can overlap the other calls; inactive = mostly above about 0.92. The list shows a part of the results.

Assay: chemical genetic growth profiling, strain panel (AID 1159580);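 note: tested at 20 µM; growth read once vehicle control cultures reached saturation at 30 °C; 1 = growth at the plate median or of vehicle wells; lower values mean less growth of the strain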
Details: S. cerevisiae deletion strains, growth OD

Measured: normalized growth

CCCc1cc(OC)c2c(c1)OCO2
inactive: locus YAL021C, strain ccr4, stronger effect = lower value 1.04 | locus YAL026C, strain drs2, stronger effect = lower value 0.988 | locus YAL030W, strain snc1, stronger effect = lower value 0.999 | locus YBL061C, strain skt5, stronger effect = lower value 0.993 | locus YBR009C, strain hhf1, stronger effect = lower value 0.988 | locus YBR023C, strain chs3, stronger effect = lower value 0.991 | locus YBR171W, strain sec66, stronger effect = lower value 0.973 | locus YBR231C, strain swc5, stronger effect = lower value 1.01 | locus YBR279W, strain paf1, stronger effect = lower value 1 | locus YCL011C, strain gbp2, stronger effect = lower value 0.999 | locus YCL016C, strain dcc1, stronger effect = lower value 0.98 | locus YCL069W, strain vba3, stronger effect = lower value 0.996 | locus YCR088W, strain abp1, stronger effect = lower value 0.985 | locus YDL005C, strain med2, stronger effect = lower value 0.975 | locus YDL040C, strain nat1, stronger effect = lower value 0.978 | locus YDR001C, strain nth1, stronger effect = lower value 0.987 | locus YDR069C, strain doa4, stronger effect = lower value 0.994 | locus YDR137W, strain rgp1, stronger effect = lower value 0.94 | locus YDR159W, strain sac3, stronger effect = lower value 0.943 | locus YDR195W, strain ref2 0.974 | locus YDR297W, strain sur2, stronger effect = lower value 0.995 | locus YDR334W, strain swr1, stronger effect = lower value 1.01 | locus YDR335W, strain msn5, stronger effect = lower value 0.988 | locus YDR392W, strain spt3, stronger effect = lower value 0.952 | locus YEL003W, strain gim4, stronger effect = lower value 0.994 | locus YEL037C, strain rad23, stronger effect = lower value 0.998 | locus YEL061C, strain CIN8 (second series), stronger effect = lower value 0.979 | locus YER015W, strain faa2, stronger effect = lower value 0.989 | locus YER016W, strain bim1, stronger effect = lower value 0.977 | locus YER111C, strain swi4, stronger effect = lower value 0.976 | locus YER155C, strain BEM2 (second series), stronger effect = lower value 0.928 | locus YFR010W, strain ubp6, stronger effect = lower value 0.999 | locus YGL167C, strain pmr1, stronger effect = lower value 0.983 | locus YGL173C, strain kem1, stronger effect = lower value 0.987 | locus YGL227W, strain vid30, stronger effect = lower value 0.974 | locus YGL240W, strain doc1, stronger effect = lower value 1 | locus YGL253W, strain hxk2, stronger effect = lower value 0.995 | locus YHR013C, strain ard1, stronger effect = lower value 1.11 | locus YHR027C, strain rpn1, stronger effect = lower value 0.982 | locus YHR030C, strain SLT2, stronger effect = lower value 0.944 | locus YHR079C, strain IRE1, stronger effect = lower value 0.946 | locus YHR142W, strain chs7, stronger effect = lower value 0.974 | locus YJL092W, strain hpr5, stronger effect = lower value 0.985 | locus YJL095W, strain BCK1 (second series), stronger effect = lower value 1 | locus YJL095W, strain BCK1, stronger effect = lower value 1.02 | locus YJL115W, strain asf1, stronger effect = lower value 0.98 | locus YJL129C, strain trk1, stronger effect = lower value 0.992 | locus YJL154C, strain vps35, stronger effect = lower value 0.994 | locus YJL164C, strain tpk1, stronger effect = lower value 1 | locus YJL166W, strain qcr8, stronger effect = lower value 0.985 | locus YJL187C, strain SWE1, stronger effect = lower value 1 | locus YJR066W, strain TOR1, stronger effect = lower value 0.937 | locus YKL160W, strain elf1, stronger effect = lower value 0.983 | locus YKR026C, strain gcn3, stronger effect = lower value 0.971 | locus YKR091W, strain srl3, stronger effect = lower value 0.984 | locus YLL001W, strain dnm1, stronger effect = lower value 0.999 | locus YLL026W, stronger effect = lower value 0.992 | locus YLL041C, strain sdh2, stronger effect = lower value 0.997 | locus YLR027C, strain aat2, stronger effect = lower value 0.984 | locus YLR113W, strain HOG1, stronger effect = lower value 1.04 | locus YLR221C, strain rsa3, stronger effect = lower value 0.989 | locus YLR258W, strain gsy2, stronger effect = lower value 0.998 | locus YLR262C, strain YPT6 (second series), stronger effect = lower value 0.927 | locus YLR320W, strain mms22, stronger effect = lower value 1 | locus YLR342W, strain FKS1, stronger effect = lower value 0.977 | locus YLR357W, strain rsc2, stronger effect = lower value 0.974 | locus YLR370C, strain arc18, stronger effect = lower value 0.984 | locus YLR384C, strain iki3, stronger effect = lower value 0.995 | locus YML120C, strain ndi1, stronger effect = lower value 0.987 | locus YMR058W, strain fet3, stronger effect = lower value 1.02 | locus YMR125W, strain sto1, stronger effect = lower value 0.971 | locus YMR129W, stronger effect = lower value 0.975 | locus YMR205C, strain PFK2, stronger effect = lower value 0.98 | locus YMR231W, strain pep5, stronger effect = lower value 1 | locus YNL071W, strain lat1, stronger effect = lower value 0.998 | locus YNL183C, strain NPR1, stronger effect = lower value 1.01 | locus YNL209W, strain ssb2, stronger effect = lower value 0.967 | locus YNL248C, strain rpa49, stronger effect = lower value 0.989 | locus YNL322C, strain KRE1 (second series), stronger effect = lower value 0.976 | locus YNR049C, strain mso1, stronger effect = lower value 0.992 | locus YOR001W, strain rrp6, stronger effect = lower value 0.999 | locus YOR070C, strain gyp1, stronger effect = lower value 0.997 | locus YOR080W, strain dia2, stronger effect = lower value 0.966 | locus YOR083W, strain WHI5, stronger effect = lower value 0.938 | locus YOR106W, strain vam3, stronger effect = lower value 0.976 | locus YOR231W, strain MKK1, stronger effect = lower value 0.957 | locus YOR265W, strain rbl2, stronger effect = lower value 0.981 | locus YOR270C, strain vph1, stronger effect = lower value 1 | locus YOR290C, strain snf2, stronger effect = lower value 0.995 | locus YPL051W, strain arl3, stronger effect = lower value 0.991 | locus YPL078C, strain atp4, stronger effect = lower value 0.981 | locus YPL106C, strain sse1, stronger effect = lower value 0.976 | locus YPL240C, strain hsp82, stronger effect = lower value 0.974 | locus YPL256C, strain CLN2, stronger effect = lower value 0.953
